Results on 8 compounds are retold here after PubChem BioAssay (NCI).

Compounds without any hit were thinned out: in the full panel of roughly 83,000, 20% have a hit.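 Percent growth is the endpoint: 0 to 100 indicates growth inhibition (40 means 60% inhibition), 0 means no net growth, and negative values indicate cell death.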 Values without a mark were called inactive. Active and inactive are the calls of the source. The calls were made as follows: active = growth percent below 10; inactive = the rest.

Among the test systems are HOP-62 NSCLC; NCI-H460 lung; A549/ATCC NSCLC; 786-0 renal; DU-145 prostate; MALME-3M melanoma; RXF 393 renal; SF-295 CNS; UACC-257 melanoma; M14 melanoma; SNB-19 CNS; SK-MEL-2 melanoma; UO-31 renal; A498 renal; HL-60(TB) leukemia; RPMI-8226 leukemia; OVCAR-5 ovarian; OVCAR-4 ovarian; T-47D breast; HCC-2998 colon.
Holding throughout (experiment): NCI-60 one-dose screen, 48 h (100 = growth as untreated, 0 = no growth, -100 = all killed)
Details in all cases: 10 µM unless noted

In the case of `CC(=O)[O][Hg][c]1nc2c(c(=O)n(C)c(=O)n2C)n1C`, the growth with HOP-62 NSCLC is 120%; with NCI-H460 lung, 98.8%; with A549/ATCC NSCLC, 102%; with 786-0 renal it was 102%; in the experiment on DU-145 prostate, 107%; in the experiment with MALME-3M melanoma it was 49.8%. Moreover, the growth is 97.6% with RXF 393 renal; 98.9% in the experiment on SF-295 CNS; 98% in the experiment with UACC-257 melanoma; 101% in the experiment on M14 melanoma; 98.2% in the experiment with SNB-19 CNS; 98.6% in the experiment with SK-MEL-2 melanoma. In addition, the growth with UO-31 renal is 104%; with A498 renal it was 125%; in the experiment with HL-60(TB) leukemia it was 104%; in the experiment with RPMI-8226 leukemia it was 102%; in the experiment with OVCAR-5 ovarian it was 117%; in the experiment on OVCAR-4 ovarian, 95.1%. The growth is 88.8% in the experiment with T-47D breast and 131% with HCC-2998 colon.
Consider `C=CCN1C(=O)C(CC)(CCC(C)C)C(=O)NC1=S` (stereo not given), for which the growth in the experiment on HOP-62 NSCLC was 113%; with NCI-H460 lung, 105%; in the experiment on A549/ATCC NSCLC, 98.7%; with 786-0 renal it was 97.7%; in the experiment on DU-145 prostate, 105%; in the experiment on MALME-3M melanoma, 96.1%. Besides, the growth in the experiment with RXF 393 renal was 107%; in the experiment with SF-295 CNS it was 88.7%; in the experiment with UACC-257 melanoma, 89.5%; with M14 melanoma it was 107%; in the experiment with SNB-19 CNS it was 100%; in the experiment with SK-MEL-2 melanoma it was 117%. The growth is 86.4% in the experiment with UO-31 renal; 112% in the experiment with A498 renal; 101% in the experiment on HL-60(TB) leukemia; 95.1% with RPMI-8226 leukemia; 112% with OVCAR-5 ovarian; 106% with OVCAR-4 ovarian. Further, the growth was 113% with T-47D breast and 124% in the experiment on HCC-2998 colon.
For `O=[N+]([O-])c1ccc(F)c([N+](=O)[O-])c1F`, the growth was 106% in the experiment with HOP-62 NSCLC; 106% in the experiment with NCI-H460 lung; 96% with A549/ATCC NSCLC; 115% in the experiment on DU-145 prostate; 96% in the experiment with MALME-3M melanoma; 109% in the experiment on RXF 393 renal. In addition, the growth with SF-295 CNS was 104%; in the experiment on UACC-257 melanoma it was 103%; with SNB-19 CNS, 115%; with SK-MEL-2 melanoma it was 93.7%; in the experiment on UO-31 renal it was 78.3%; in the experiment on A498 renal, 93.7%. Moreover, the growth in the experiment on HL-60(TB) leukemia is 92.2%; in the experiment on RPMI-8226 leukemia it was 93.5%; with OVCAR-5 ovarian, 107%; with OVCAR-4 ovarian, 116%; with T-47D breast it was 96.6%; in the experiment on HCC-2998 colon, 105%.
Regarding `C=CCc1ccc(OC(=O)Cc2ccccc2)c(OC)c1`, the growth in the experiment on HOP-62 NSCLC was 93.2%; with NCI-H460 lung, 105%; in the experiment on A549/ATCC NSCLC it was 104%; in the experiment on 786-0 renal it was 99.2%; in the experiment on DU-145 prostate, 111%; with MALME-3M melanoma it was 86.8%. For the same compound, the growth in the experiment on RXF 393 renal is 110%; in the experiment with SF-295 CNS, 95.7%; in the experiment with UACC-257 melanoma, 120%; with M14 melanoma it was 106%; with SNB-19 CNS it was 110%; in the experiment on SK-MEL-2 melanoma, 80.6%. In addition, the growth was 77.1% with UO-31 renal; 97.4% in the experiment with A498 renal; 106% in the experiment with RPMI-8226 leukemia; 110% in the experiment with OVCAR-5 ovarian; 102% in the experiment on OVCAR-4 ovarian; 106% with T-47D breast. For the same compound, the growth with HCC-2998 colon is 95.8%.
With `CC1(C)N=C(N)N=C(N)N1c1ccc(CCCCc2ccc(S(=O)(=O)F)cc2)cc1`, the growth in the experiment with HOP-62 NSCLC was 31.9%; in the experiment on NCI-H460 lung, 12.3%; in the experiment on A549/ATCC NSCLC it was 14%; in the experiment with 786-0 renal, 25.1%; in the experiment with DU-145 prostate, 31.8%; in the experiment with MALME-3M melanoma it was 52.8%. Further, the growth is 43.2% in the experiment with RXF 393 renal; 7.77% (active) with SF-295 CNS; 39.1% in the experiment with UACC-257 melanoma; 42% in the experiment with SNB-19 CNS; 56.1% in the experiment on SK-MEL-2 melanoma; 104% in the experiment on UO-31 renal. In addition, the growth is 42.3% with A498 renal; 21.2% in the experiment with HL-60(TB) leukemia; 15.4% with RPMI-8226 leukemia; 41.2% in the experiment on OVCAR-5 ovarian; 86.1% in the experiment on OVCAR-4 ovarian; 16.6% with T-47D breast. In addition, in the experiment with HCC-2998 colon, the growth was 45.3%.
As to `CCOC(=O)c1cnc(SCc2ccc(Cl)c(Cl)c2)nc1N1CC1`, the growth in the experiment on HOP-62 NSCLC was 64.9%; in the experiment on NCI-H460 lung, 41%; in the experiment on A549/ATCC NSCLC, 50%; in the experiment with 786-0 renal, 60%; with DU-145 prostate, 66.7%; in the experiment on MALME-3M melanoma, 68.6%. Further, the growth in the experiment on RXF 393 renal is 66.6%; in the experiment on SF-295 CNS it was 39.1%; in the experiment with UACC-257 melanoma it was 79%; with M14 melanoma, 41.8%; with SNB-19 CNS, 62.9%; with SK-MEL-2 melanoma it was 66.2%. For the same compound, the growth with UO-31 renal is 34.7%; in the experiment on A498 renal, 44.3%; in the experiment with HL-60(TB) leukemia, 56.8%; with RPMI-8226 leukemia, 59.7%; in the experiment with OVCAR-5 ovarian, 82.9%; with OVCAR-4 ovarian it was 53.6%. The results for the growth in the experiment on T-47D breast and with HCC-2998 colon were 58.6% and 51.9%, respectively.
For `CC(=O)C1CCC2C3CC=C4CC(OC(=O)Cc5ccc(N(CCCl)CCCl)cc5)CCC4(C)C3CCC12C` (stereo not given), the growth was 112% with HOP-62 NSCLC; 101% in the experiment with NCI-H460 lung; 131% in the experiment with A549/ATCC NSCLC; 86% in the experiment with DU-145 prostate; 109% in the experiment with MALME-3M melanoma; 108% in the experiment on RXF 393 renal. Besides, the growth was 108% with SF-295 CNS; 116% in the experiment on UACC-257 melanoma; 97.4% in the experiment on M14 melanoma; 93.4% with SNB-19 CNS; 106% in the experiment with SK-MEL-2 melanoma; 109% in the experiment on UO-31 renal. In addition, the growth in the experiment on A498 renal was 105%; in the experiment on HL-60(TB) leukemia it was 101%; with RPMI-8226 leukemia, 73.2%; in the experiment with OVCAR-5 ovarian it was 107%; in the experiment with OVCAR-4 ovarian, 99.4%; in the experiment on T-47D breast, 105%. Also, the growth with HCC-2998 colon is 93.7%.
For `CC(C)[C@]12O[C@H]1[C@@H]1O[C@]13[C@]1(O[C@H]1C[C@H]1C4=C(CC[C@@]13C)C(=O)OC4)[C@@H]2OC(=O)OC(C)(C)C`, the growth with HOP-62 NSCLC is 16.6%; in the experiment on NCI-H460 lung, 2.11% (active); in the experiment with A549/ATCC NSCLC, 16.7%; in the experiment with 786-0 renal, 11.9%; in the experiment with DU-145 prostate, 8.08% (active); in the experiment with MALME-3M melanoma it was -35.6% (active). Moreover, the growth in the experiment with RXF 393 renal was -52.2% (active); with SF-295 CNS it was -28.7% (active); in the experiment with UACC-257 melanoma it was -7.48% (active); in the experiment on M14 melanoma it was -75.7% (active); in the experiment with SNB-19 CNS it was 16.5%; with SK-MEL-2 melanoma, -55.3% (active). The growth in the experiment with UO-31 renal was 1.21% (active); with A498 renal it was -36.6% (active); in the experiment with HL-60(TB) leukemia it was -15.7% (active); in the experiment with RPMI-8226 leukemia, 20.6%; with OVCAR-5 ovarian, 24.4%; in the experiment on OVCAR-4 ovarian, 29.3%. For the same compound, the growth in the experiment with T-47D breast was 23.8%; in the experiment with HCC-2998 colon, -38% (active).
